Screens (PubChem)
In the library only some 3.7% were active in any assay of this set; here they are far more common.
BoNT A protease = blocks Botulinum neurotoxin A light chain protease; inhibition, % at 10 µM; multiplex microsphere protease substrate cleavage, flow cytometry; 360,000 compounds, 0.17% hits; note: plate controls were buffer without enzyme for full effect and enzyme alone for no effect
Anthrax LF inh2 = anthrax lethal factor protease inhibition | multiplex microsphere protease cleavage assay, LF | inhibition, % at 10 µM | 360,000 compounds, 0.12% hits | P15917 | AID 588501; note: plate controls were buffer without enzyme for full effect and enzyme alone for no effect
MazF activator = activators of E. coli MazEF toxin-antitoxin RNase. activation, % at 20 µM. 350,000 compounds, 0.32% hits. FAM/BHQ RNA-DNA oligo cleavage fluorescence, 5 h. P0AE70; in the data active = activation above about 50%
BoNT-F LC inh = BoNT F light chain protease inhibition | inhibition, % at 10 µM | 360,000 compounds, 0.22% hits | Multiplex microsphere protease cleavage assay, flow cytometry; in the data active = inhibition above about 35%, passing the limit was not always enough; inconclusive = no clear call, values can overlap the other calls; note: plate controls were buffer without enzyme for full effect and enzyme alone for no effect
Bead autofluor = compound fluorescence in toxin protease inhibitor counterscreen | 360,000 compounds, 3.1% hits | fluorescence intensity (no concentration beside the values) | AID 624483 | compound autofluorescence counterscreen, microsphere flow cytometry; stronger effect = higher value; in the data active = fluorescence intensity above about 16000; inconclusive = no clear call, values can overlap the other calls
The depositor's hits bear a star. Cut-off read from the data, not from the text of the source, unless noted: active = inhibition above about 30%; inconclusive = no clear call, values can overlap the other calls; inactive = below that.

What do the screens show for `Cc1ccc(-n2nc(C)c(=O)c(-c3ccccc3)c2NC(=O)C(C)C)cc1`?
BoNT A protease: -3; Anthrax LF inh2: inconclusive; MazF activator: 3; BoNT-F LC inh: -20; Bead autofluor: 3542

Results for O=C(COC(=O)c1cc(Cl)cc(Cl)c1)NCc1ccco1 ?
BoNT A protease: 0; Anthrax LF inh2: 6; MazF activator: -2; BoNT-F LC inh: -4; Bead autofluor: 3940

Results for CCCN1CCc2c(sc3nc(SCC)n(-c4ccc(OC)cc4)c(=O)c23)C1 ?
BoNT A protease: 40*; Anthrax LF inh2: 29; MazF activator: 6; BoNT-F LC inh: 11; Bead autofluor: 4205

Results for Cc1nc2oc3c(NCC4CCCO4)ncnc3c2c2c1COC(C)(C)C2 (centres undefined) ?
BoNT A protease: 1; Anthrax LF inh2: -3; MazF activator: 0; BoNT-F LC inh: -2; Bead autofluor: 22824*

How did O=C(c1ccc(Br)o1)N1CCN(C/C=C/c2ccccc2)CC1 do in these assays?
BoNT A protease: 0; Anthrax LF inh2: -5; MazF activator: 1; BoNT-F LC inh: -3; Bead autofluor: 9557

What do the screens show for `CC1CCCCN1C(=O)c1c(Cl)cnn1C` (centres undefined)?
BoNT A protease: 1; Anthrax LF inh2: -2; MazF activator: -4; BoNT-F LC inh: -7; Bead autofluor: 5609

Results for Cc1ccc(OCC(=O)N2CCN(c3nnc(-c4ccc(C)cc4)c4ccccc34)CC2)cc1 ?
BoNT A protease: 2; Anthrax LF inh2: -2; MazF activator: 1; BoNT-F LC inh: 3; Bead autofluor: 22360*

Results for Cc1noc(C)c1C(=O)N1CCC1(C)C(=O)NS(=O)(=O)c1ccc(Cl)cc1 (centres undefined) ?
BoNT A protease: 0; Anthrax LF inh2: 1; BoNT-F LC inh: 4; Bead autofluor: 4055

How did COc1ccccc1C(=O)Nc1ccnn1C1CCN(C)CC1 do in these assays?
BoNT A protease: 1; Anthrax LF inh2: 0; MazF activator: 8; BoNT-F LC inh: -1; Bead autofluor: 5064

Results for COc1ccc(C)cc1NC(=O)CNC(c1ccccc1)c1ccc(C)cc1 (centres undefined) ?
BoNT A protease: -2; Anthrax LF inh2: 4; MazF activator: -10; BoNT-F LC inh: -18; Bead autofluor: 3841

What do the screens show for `Cc1noc(C)c1C(=O)OCC(=O)c1cc(C)n(Cc2ccccc2Cl)c1C`?
BoNT A protease: -2; Anthrax LF inh2: -17; MazF activator: 2; BoNT-F LC inh: -4; Bead autofluor: 22970*

Results for COCCN(C(=O)CC(C)(C)C)c1nnc(-c2cccnc2)s1 ?
BoNT A protease: -1; Anthrax LF inh2: -12; MazF activator: 1; BoNT-F LC inh: -3; Bead autofluor: 2496

What do the screens show for `CC(OC(=O)C1CCCO1)C(=O)NC1CCCC1` (centres undefined)?
BoNT A protease: 1; Anthrax LF inh2: 0; MazF activator: -6; BoNT-F LC inh: -2; Bead autofluor: 19071*

How did Cc1ccc2c(c1)C(c1ccc(N3CCOCC3)cc1)=NNC(c1cccs1)=N2 do in these assays?
BoNT A protease: 0; Anthrax LF inh2: -2; MazF activator: 4; BoNT-F LC inh: 1; Bead autofluor: 20609*

How did Cc1cc(NC(=O)CSCC(=O)N(C)Cc2ccc(Cl)c(Cl)c2)no1 do in these assays?
BoNT A protease: 1; Anthrax LF inh2: 1; MazF activator: -5; BoNT-F LC inh: 6; Bead autofluor: 5307

How did CCCNC(=O)C1(C)CCN(C(=O)c2cc(F)cc(F)c2)C1 (centres undefined) do in these assays?
BoNT A protease: 0; Anthrax LF inh2: -4; BoNT-F LC inh: 3; Bead autofluor: 3903

How did COc1ccc(-c2nn3c(-c4cccc(C)c4)nnc3s2)cc1OC do in these assays?
BoNT A protease: -3; Anthrax LF inh2: -5; MazF activator: 33; BoNT-F LC inh: -5; Bead autofluor: 16794*

What do the screens show for `Cc1cc(C)c(C#N)c(OCC(=O)c2ccc(Br)cc2)n1`?
BoNT A protease: inconclusive; Anthrax LF inh2: 1; MazF activator: -2; BoNT-F LC inh: 0; Bead autofluor: 23283*
